From PubChem BioAssay (Tox21)
Results filed as inconclusive are left out. The source made the active and inactive calls. The call rests on the fitted dose curve; in most records, active means well fitted inhibition curve with a large enough effect in the signal ratio in the repeat runs (not every such curve was filed as active); inconclusive means weak or mixed curves; inactive means flat fitted curve, though single readings scatter; the % refers to the signal ratio.

Assay: qHTS assay to identify small molecule antagonists of the TGF-beta/Smad signaling pathway (AID 1346924)
Details: SBE-bla HEK293T, TGF-beta/Smad reporter, beta-lactamase ratio
Description: U.S. Tox21 Program National Center for Advancing Translational Sciences [NCATS] NIH Chemical Genomics Center [NCGC] U.S. Environmental Protection Agency [EPA] National Institutes of Environmental Health Sciences [NIEHS] National Toxicology Program [NTP] U.S. Food and Drug Administration [FDA] Tox21 Assay Overview: Transforming growth factor beta (TGF-beta) superfamily consists of a large number of structurally related dimeric proteins that act as hormones or local mediators in regulating a wide range of biological functions. This superfamily includes TGF-betas themselves, the bone morphogenetic proteins (BMPs) and the activins. These ligands induce oligomerization of serine/threonine receptor kinases and phosphorylate the cytoplasmic signaling molecules of Smad protein family. CellSensor SBE-bla HEK 293T cell line (Life Technologies, Carlsbad, CA), responsive to TGF-beta was used to screen Tox21 10K compound library for identification of agonists/antagonists of the Smad signaling pathway. […]
Tox21 Assay Protocol Summary: SBE-bla HEK 293T cells were dispensed at 4,000/well in 5 uL of assay medium into black wall/clear-bottom 1536-well plates using a Multidrop Combi (ThermoFisher Scientific, Waltham, MA) dispenser. […] Fluorescence intensity (405 nm excitation, 460 nm and 530 nm emissions) was measured using an Envision plate reader (PerkinElmer, Shelton, CT).
Potency means the concentration at half of the fitted maximal effect.

| SMILES | Potency |
| --- | --- |
| CCCCCCCCCCCC[N+](C)(C)CCOc1ccccc1 | 50.9 µM (active) |
